Reference: PubChem BioAssay (NCI)
The panel holds about 79,000 compounds, 15% with a hit somewhere; the sample as a whole holds those more often. The source made the active and inactive calls. No stated cut-off is given here; in the data, active means growth inhibition above about 70%; inactive means the rest.

Legend:
[1] = NCI Yeast Anticancer Drug Screen. Data for the rad52 strain (AID 147);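 further: 0% = growth of vehicle-treated control cultures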; conditions: S. cerevisiae rad52 mutant growth inhibition, active compounds read high
How it was run: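 Screen used a yeast mutant impaired in DNA repair. After compound exposure, growth was measured. Values reflect inhibition compared with vehicle-treated cells.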

[2] = NCI Yeast Anticancer Drug Screen. Data for the wt1 strain (AID 149);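 further: 0% = growth of vehicle-treated wt1 cultures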; conditions: S. cerevisiae wt1 strain (SPY 50644) growth inhibition, active compounds read high
How it was run: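 The wt1 strain was treated with compounds, and growth was compared with vehicle-treated cultures to give inhibition.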

[3] = NCI Yeast Anticancer Drug Screen. Data for the rad50EPP+ strain (AID 151);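 further: 0% = growth of vehicle-treated control cultures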; conditions: S. cerevisiae rad50 mutant strain, active compounds read high
How it was run: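 Exposing the rad50EPP+ strain to each compound, growth was compared with vehicle-only cultures to give inhibition.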

[4] = NCI Yeast Anticancer Drug Screen. Data for the mgt1 strain (AID 153); conditions: S. cerevisiae mgt1 mutant growth inhibition, active compounds read high
How it was run: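 Genetically defined yeast (mgt1) treated with compound; inhibition of growth expressed against vehicle-treated controls.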

[5] = NCI Yeast Anticancer Drug Screen. Data for the rad50 strain (AID 155);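 further: 0% = growth of vehicle-only cultures of the same strain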; conditions: S. cerevisiae rad50 strain growth inhibition, active compounds read high
How it was run: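 Cells are treated with compound, grown, and their growth is then scored against vehicle-only cultures of the same repair-deficient yeast strain.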

[6] = NCI Yeast Anticancer Drug Screen. Data for the mec2-1 strain (AID 157); conditions: S. cerevisiae mec2-1 strain, active compounds read high
How it was run: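 Readout is yeast growth inhibition, normalised to vehicle-treated controls, in the mec2-1 strain exposed to compound.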

[7] = NCI Yeast Anticancer Drug Screen. Data for the rad14 strain (AID 159);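 further: 0% = growth of vehicle-treated control cultures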; conditions: S. cerevisiae rad14 strain growth inhibition, active compounds read high
How it was run: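 Readout: yeast growth inhibition, referenced to vehicle-only cultures. Strain bears a defined alteration in DNA damage repair.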

[8] = NCI Yeast Anticancer Drug Screen. Data for the sgs1 mgt1 strain (AID 161);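 further: 0% = growth of cultures given vehicle only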; conditions: S. cerevisiae sgs1 mgt1 strain, active compounds read high
How it was run: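 Compounds are added to genetically altered yeast, and growth is compared with cultures given vehicle alone to give percent inhibition.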

[9] = NCI Yeast Anticancer Drug Screen. Data for the CLN2oe strain (AID 163);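 further: 0% = growth of vehicle-only control cultures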; conditions: S. cerevisiae CLN2oe strain, active compounds read high
How it was run: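 Values reflect how much compound exposure reduced yeast growth, referenced to vehicle-exposed cells. Assay organism is a strain with a defined genetic change affecting cell-cycle control.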

[10] = NCI Yeast Anticancer Drug Screen. Data for the cln2 rad14 strain (AID 165);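 further: 0% = growth equal to vehicle treated cultures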; conditions: S. cerevisiae cln2 rad14 strain, active compounds read high
How it was run: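 Relative to vehicle controls, growth inhibition of compound-treated cln2 rad14 yeast was recorded.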

[11] = NCI Yeast Anticancer Drug Screen. Data for the bub3 strain (AID 167); conditions: S. cerevisiae bub3 mutant strain, active compounds read high
How it was run: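 Part of a panel of yeast mutants defective in DNA damage repair or cell cycle regulation. Each strain is grown with compound, and inhibition is calculated relative to solvent-treated cultures.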

[12] = NCI Yeast Anticancer Drug Screen. Data for the wt2 strain (AID 169);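 further: 0% = growth of vehicle-treated yeast cultures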; conditions: S. cerevisiae wt2 strain growth inhibition, active compounds read high
How it was run: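 Values express reduction in yeast growth under compound treatment, referenced to vehicle-treated cells.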

[13] = NCI Yeast Anticancer Drug Screen. Data for the mlh1 strain (AID 171);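 further: 0% = growth of vehicle-treated control cultures of the same strain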; conditions: S. cerevisiae mlh1 strain growth inhibition, active compounds read high
How it was run: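 Steps: expose the defined-mutant yeast strain to compound; expose a parallel culture to vehicle; measure growth; express compound effect as inhibition relative to the vehicle culture.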

[14] = NCI Yeast Anticancer Drug Screen. Data for the sgs1 strain (AID 173);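 further: 0% = growth of vehicle-only control cultures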; conditions: S. cerevisiae sgs1 mutant, active compounds read high
How it was run: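 Treat defined-mutant yeast with compound; measure growth; calculate inhibition relative to vehicle-treated cells.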

[15] = NCI Yeast Anticancer Drug Screen. Data for the mlh1 rad18 strain (AID 175); conditions: S. cerevisiae mlh1 rad18 strain growth inhibition, active compounds read high
How it was run: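 Test agents were incubated with a yeast strain of defined genotype (DNA damage repair defect). Inhibition of growth was derived by comparison with vehicle-exposed cultures.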

[16] = NCI Yeast Anticancer Drug Screen. Data for the rad18 strain (AID 177); conditions: S. cerevisiae rad18 mutant growth inhibition, active compounds read high
How it was run: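 A genetically defined yeast mutant impaired in DNA damage repair was treated with test compounds, then its growth was measured against cultures receiving vehicle alone.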

[17] = at 5.0 µM (retest, dose inferred, filed as 0.5)
[18] = at 50.0 µM (retest, dose inferred, filed as 5.0)

Measured: growth inhibition

Cc1c(C(=O)/C=C/c2ccccc2[N+](=O)[O-])[n+](=O)c2ccccc2n1[O-]
active: [1]; at 1.2 µM 78% | [1]; at 3.7 µM 90% | [1]; at 11.0 µM 93% | [1]; at 33.0 µM 93% | [1]; at 100.0 µM 93% | [3]; at 11.0 µM 77% | [3]; at 33.0 µM 76% | [3]; at 100.0 µM 79% | [4]; at 11.0 µM 93% | [4]; at 33.0 µM 94% | [4]; at 100.0 µM 96% | [5]; at 3.7 µM 86% | [5]; at 11.0 µM 90% | [5]; at 33.0 µM 91% | [5]; [18] 84% | [5]; at 50.0 µM 97.5% | [5]; at 100.0 µM 92% | [6]; at 11.0 µM 77% | [6]; at 33.0 µM 85% | [6]; [18] 83% | [6]; at 50.0 µM 90.5% | [6]; at 100.0 µM 89% | [7]; at 11.0 µM 73% | [7]; at 33.0 µM 74% | [7]; at 100.0 µM 76% | [8]; [18] 98% | [8]; at 50.0 µM 98% | [10]; at 50.0 µM 94.5% | [11]; at 50.0 µM 94.2% | [12]; at 3.7 µM 85% | [12]; at 11.0 µM 91% | [12]; at 33.0 µM 84% | [12]; at 100.0 µM 94% | [13]; at 3.7 µM 73% | [13]; at 11.0 µM 92% | [13]; at 33.0 µM 94% | [13]; at 100.0 µM 94% | [14]; at 1.2 µM 73% | [14]; at 3.7 µM 91% | [14]; at 11.0 µM 94% | [14]; at 33.0 µM 94% | [14]; at 100.0 µM 93% | [15]; [18] 94% | [15]; at 50.0 µM 98.2% | [16]; at 1.2 µM 84% | [16]; at 3.7 µM 90% | [16]; at 11.0 µM 92% | [16]; at 33.0 µM 92% | [16]; at 100.0 µM 93%
inactive: [2]; at 1.2 µM -1% | [2]; at 3.7 µM 22% | [2]; at 11.0 µM 42% | [2]; at 33.0 µM 49% | [2]; at 100.0 µM 60% | [3]; at 1.2 µM 41% | [3]; at 3.7 µM 67% | [4]; at 1.2 µM 10% | [4]; at 3.7 µM 61% | [5]; at 1.2 µM 66% | [5]; [17] 12% | [6]; at 1.2 µM 12% | [6]; at 3.7 µM 32% | [6]; [17] 2% | [7]; at 1.2 µM 37% | [7]; at 3.7 µM 61% | [8]; [17] 6% | [9]; at 1.2 µM 12% | [9]; at 3.7 µM 25% | [9]; at 11.0 µM 41% | [9]; at 33.0 µM 47% | [9]; at 100.0 µM 66% | [10]; [17] -4% | [10]; [18] 54% | [11]; at 1.2 µM -1% | [11]; at 3.7 µM 42% | [11]; [17] -3% | [11]; at 11.0 µM 29% | [11]; at 33.0 µM 33% | [11]; [18] 57% | [11]; at 100.0 µM 29% | [12]; at 1.2 µM 44% | [13]; at 1.2 µM 25% | [15]; [17] 8%

CCN(CC)CCC(=O)Nc1ccc2sc3ccccc3c(=O)c2n1
inactive: [1]; at 1.2 µM 33% | [2]; at 1.2 µM -4% | [2]; at 3.7 µM -2% | [2]; at 11.0 µM 1% | [2]; at 33.0 µM 10% | [2]; at 100.0 µM 8% | [3]; at 1.2 µM 25% | [3]; at 3.7 µM 66% | [4]; at 1.2 µM -1% | [4]; at 3.7 µM -4% | [4]; at 11.0 µM 5% | [4]; at 33.0 µM 4% | [4]; at 100.0 µM 3% | [5]; at 1.2 µM 21% | [5]; at 3.7 µM 53% | [5]; [17] 6% | [5]; at 50.0 µM 70% | [6]; at 1.2 µM 1% | [6]; at 3.7 µM 3%
active: [1]; at 3.7 µM 70% | [1]; at 11.0 µM 92% | [1]; at 33.0 µM 95% | [1]; at 100.0 µM 94% | [3]; at 11.0 µM 89% | [3]; at 33.0 µM 94% | [3]; at 100.0 µM 94% | [5]; at 11.0 µM 85% | [5]; at 33.0 µM 93% | [5]; [18] 90% | [5]; at 100.0 µM 91%
